In the library only some 8.7% were active in any assay of this set; here they are far more common.
ALOX12 inh – blocks human arachidonate 12S-lipoxygenase; P18054; purified 12hLO, xylenol orange hydroperoxide absorbance; Potency, µM (top dose mostly 108 µM), for the others: at the top dose activity change, negative = inhibition, most hits filed as inhibitors; actives 1.1% (n = 580,000); AID 1671190; further: on the % scale 0 is the no-effect control and ±100 the full control effect
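Hydroperoxide product was detected by ferrous iron/xylenol orange as the 573 to 405 nm absorbance ratio. Arachidonic acid at 40 uM (final) was turned over for 30 min at room temperature by 150 nM human 12hLO, pH 7.0 Hepes buffer, after 15 min compound preincubation.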
G9a block – G9a (human) methyltransferase inhibition; actives 8.8% (n = 350,000); G9a H3K9 monomethylation, AlphaScreen, 2 h; Potency, µM (highest dose often 102 µM), for the others: top-dose activity, negative = inhibition, actives largely listed as inhibitors; further: on the % scale 0 is the no-effect control and ±100 the full control effect; nearly all actives have a fitted effect of over 75% in size
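Methyltransferase reactions run at room temperature for 2 h (20 nM enzyme, 500 nM biotin-H3K9 peptide, 20 uM SAM) after a 15 min compound preincubation; product detected by AlphaScreen beads and anti-H3K9me1 antibody.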
BAZ2B block – blocks human BAZ2B. AlphaScreen BAZ2B-H3K14Ac peptide displacement. Potency, µM (series often up to 114 µM), for the others: at the highest dose activity change, negative = inhibition, most hits filed as inhibitors. actives 4.4% (n = 360,000); further: on the % scale 0 is the no-effect control and ±100 the full control effect; nearly all actives have a fitted effect of over 60% in size
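AlphaScreen luminescence quantifies BAZ2B engagement of H3K14Ac peptide; the protein and biotinylated peptide are both at 50 nM final, buffer PBS pH 7.4 with 0.01% Tween-20, all steps at room temperature.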
JMJD2A Tudor – inhibitors of human JMJD2A Tudor domain. AID 504339. Potency, µM (top dose mostly 114 µM), without a hit: at the highest dose activity change, negative = inhibition, most hits filed as inhibitors. AlphaScreen JMJD2A-Tudor / H3K4me3 peptide binding. actives 4.4% (n = 390,000). O75164; further: on the % scale 0 is the no-effect control and ±100 the full control effect; nearly all actives have a fitted effect of over 50% in size
Sfp inh – Sfp phosphopantetheinyl transferase inhibition. Q9F4F7. Biochemical Sfp PPTase activity, qHTS. Potency, µM, without a hit: largest response in the series, negative = inhibition, most hits filed as inhibitors. actives 3.5% (n = 310,000);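 further: the enzyme is Sfp with the accession as filed and its product quenches rhodamine fluorescence; 0% = enzyme reaction without inhibitor and -100% = no enzyme wells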
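With Hepes-Na pH 7.6 buffer containing 10 mM MgCl2, Sfp (15 nM) modified BHQ-2-YbbR (12.5 uM) using rhodamine-CoA (5 uM). Two reads 30 minutes apart at 525/598 nm yielded each well's rate.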
HP1b binding inh – inhibitors of HP1-beta chromodomain binding to methylated histone tails. P83916. AlphaScreen HP1-beta / biotin-H3K9me3 peptide binding. Potency, µM (series often up to 114 µM), for inactives: top-dose activity change, negative = inhibition, usual class: inhibitors. actives 0.56% (n = 390,000); further: nearly all actives have a fitted effect of over 70% in size
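HP1-beta protein (50 nM final) preincubated 30 min at room temperature with biotinylated H3(1-18)K9me3 peptide (50 nM) in PBS pH 7.4, 0.01% Tween-20, then compound added for 30 min. AlphaScreen streptavidin donor/nickel chelate acceptor beads (10 ug/mL final), 30 min dark, luminescence read.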
* marks the source's active call; other numbers are inactive results; u = inconclusive; x = no result shown; [ ] = dose if it differs, or a comment. The call rests on the fitted dose curve; in most records, active means well fitted curve in the direction sought with a large enough effect; inconclusive means small, poorly fitted or top-dose-only effect, or another doubt; inactive means no such curve, though single readings can be large; an effect the other way counts as inactive or inconclusive. Potency means the concentration at half of the fitted maximal effect.

SMILES	ALOX12 inh	G9a block	BAZ2B block	JMJD2A Tudor	Sfp inh	HP1b binding inh
O=C(Cc1cccc(F)c1)NCC1CCN(Cc2cccs2)CC1	38%	x	x	x	x	x
c1ccc(-c2cc(NCCCOc3cccnc3)n3nccc3n2)cc1	82%	x	x	x	x	x
CN(C)c1ccc(C2NC(=O)c3ccccc3N2)cc1 (stereo unspecified)	48%	x	-5%	-17%	0%	24%
O=C(Oc1cccc(C(=S)N2CCOCC2)c1)c1ccc([N+](=O)[O-])cc1	3%	32µM*	u	u	-24%	u
COc1ccccc1CCC(=O)N1CCC2(CC1)N=C(c1cccc(Br)c1)NO2	12%	x	x	x	x	x
COc1ccc(C(=O)NNC(=S)NC(=O)c2ccco2)cc1	0%	u	7%[57.1 µM]	-2%[57.1 µM]	16%	36%
C=CCNc1oc(-c2ccc(OC)cc2)nc1C#N	15%	56µM*	-5%	-15%	2%	3%
CCOc1ccc(S(=O)(=O)N(CC(=O)N2CCC(C(N)=O)CC2)c2ccccc2)cc1	-2%	x	x	x	x	x
COC(=O)CSc1nc(-c2ccc(C)cc2)c2c(c1C#N)CCCC2	-12%	-20%[2.33 µM]	11%	30%	u	73%
O=C(CC1CCCC1)NC1CCN(C(=O)N2CC3CC(C2)[C@H]2CCCC(=O)N2C3)CC1 (stereo partly specified)	17%	x	x	x	x	x
CCOC(=O)c1ccc(NC(=O)c2c(NCc3sccc3C)sc3c2CCC(C)C3)cc1 (stereo unspecified)	u	u	-15%	-33%	x	30%
CC(NC(=O)c1cccs1)C1CC2CCC1C2 (stereo unspecified)	4%	x	x	x	x	x
CCOC(=O)C1CCN(Cc2nnnn2CCc2ccccc2)CC1	1%	x	-8%	2%	-13%	58%
O=C(CN1C(=O)/C(=C/c2ccccc2F)SC1=S)NC1C=CS(=O)(=O)C1 (stereo unspecified)	-29%	x	-32%	-11%	22µM*	50%
O=C(COc1ccc(Cl)cc1)NNC(=S)NCc1ccccc1	u	32µM*	25%	-16%	19%	16%
O=C(/C=C/c1ccccc1[N+](=O)[O-])OCc1ccccc1F	-22%	x	x	x	x	x
O=C(O)C1CCC(CNCc2ccccc2Cl)CC1 (stereo unspecified)	-5%	-2%	3%	-3%	17%	44%
O=C(N/C(=C/c1cccc(Br)c1)c1nc(=S)[nH][nH]1)c1ccccc1	35µM*	u	u	u	-5%	u
Cc1ccc2c(=O)cc(C(=O)Nc3ccc(S(=O)(=O)N4CCCC(C)C4)cc3)oc2c1 (stereo unspecified)	-1%	x	x	x	x	x
CCCCC(=O)NC1(C(F)(F)F)C(=O)N(Cc2ccccc2)C(C)=C1C(=O)OC (stereo unspecified)	18%	x	x	x	x	x
O=S(=O)(/N=C/c1c(O)ccc2ccccc12)c1ccccc1	-17%	1.4µM*	-20%	56µM*	-1%	79µM*
C=CCNCc1cc(=O)n2c(-c3ccccc3)csc2n1	-29%	u	50µM*	3.5µM*	-25%	u
Cc1nnc(SCC(=O)Nc2ccccc2NC(=O)CSc2nnc(C)s2)s1	90%	-1%[59 µM]	-4%	-2%	17%	7%
Cc1cccc(-c2nc(CS(=O)CC(=O)NCc3ccc(F)cc3)c(C)o2)c1 (stereo unspecified)	-5%	x	x	x	x	x
CCCN1CCn2c(nc3cc(NC(=O)c4ccc(OC)c(OC)c4)ccc32)C1	61%	x	x	x	x	x
SMILES	ALOX12 inh	G9a block	BAZ2B block	JMJD2A Tudor	Sfp inh	HP1b binding inh
O=C(NCCc1noc(-c2ccncc2)n1)c1ccccc1F	28µM*	x	x	x	x	x
CCc1cc(Cn2nc(-c3ccccc3)cc2C(=O)NCc2cccs2)on1	8.9µM*	3%[2.33 µM]	12%	-1%	x	30%
C=CCOc1ccc(CNCc2ccco2)cc1	-17%	x	x	x	x	x
Cc1ccc2nc(CN(C)C(=O)c3ccc(C)c(N4CCNC4=O)c3)[nH]c2c1	5%	x	x	x	x	x
Cc1cc(C(=O)NNC(=S)Nc2ccccc2)nn1C	-5%	32µM*	3%	-13%[11.4 µM]	14%	80%
CN(Cc1ccncc1)C(=O)CCCNC(=O)C1CC1	-9%	x	x	x	x	x
Brc1ccc(OCCOCCN2CCOCC2)cc1	-22%	-40%[12.7 µM]	-3%	-12%	12%	8%
COc1ccc(-c2cc(=O)c3ccccc3[nH]2)cc1	u	-3%	5%	-4%	10%	53%
C[C@H](NC(=O)[C@@H]1Cc2ccccc2CN1)C(=O)NC1CCCCC1	4%	79µM*	-24%	-14%	0%	22%
C(=N\Nc1nc(N2CCOCC2)nc(N2CCOCC2)n1)/c1ccco1	x	-2%	u	x	19%	x
Clc1ccc(Cn2c(/C=C/c3ccco3)nc3ccccc32)cc1	18µM*	3.2µM*	56µM*	-26%	40µM*	u
O=C(/C=C/c1ccc(N2CCCCC2)c([N+](=O)[O-])c1)c1ccc(O)cc1	-1%	-25%[12.7 µM]	40µM*	28µM*	-2%	35µM*
O=C(NC(c1ccccc1)c1ccccc1)c1cc2ccccc2oc1=O	23%	x	x	x	x	x
CCC1Nc2ncnc(N3CCN(c4ccccn4)CC3)c2N(Cc2ccc(Cl)cc2)C1=O (stereo unspecified)	u	-26%[2.33 µM]	56µM*	u	x	0%
CCOc1ccc(OCC)c(NC(=O)CN2CCN(CC(=O)NC(C)C)CC2)c1	u	x	u	28µM*	u	u
CCOC(=O)c1ccc(-c2ccc(CO)o2)cc1	0%	45µM*	0%[57.1 µM]	-31%	-13%	-3%
CN1CC(=O)N(C2CCNCC2)Cc2c(NC3CCCCC3O)ncnc21 (stereo unspecified)	11µM*	x	x	x	x	x
COc1ccc(-c2nc3ccc(NC(=O)CO)cc3c(=O)n2Cc2cccc(Cl)c2)cc1COc1ccc(NC(C)=O)cc1	x	x	x	56µM*	x	-17%
O=C(NCCCNC(=O)c1ccccc1Br)c1nc2ccccc2c(=O)[nH]1	42%	x	x	x	x	x
COc1ccc(C(=O)Nc2ccc(C(=O)N3CCCCC3)cc2)cc1OC	9%	23%	4%	4%	6%	17%
COc1ccc(N2CCN(CCCNC(=O)Nc3ccccc3Cl)CC2)cc1	-24%	u	35µM*	u	x	u
Nc1c2c(nc3ccc(Br)cc13)N(C1CCCCC1)CC2	x	3.5µM*	16µM*	x	-28%	x
O=C(Nc1nnc(SCc2cccnc2)s1)C1CC(=O)N(c2ccc(F)cc2)C1 (stereo unspecified)	u	40µM*	-24%	-23%	-21%	22%
Cc1oc2c(c1C(=O)NCc1cc(C(=O)O)co1)CCCC2	9%	-3%	0%	-7%[57.1 µM]	1%	44%
CCCCn1nnc(NC(=S)NC(=O)c2cccs2)n1	u	10µM*	-3%	u	u	-27%
C=CC(=O)c1ccc(CCCCCC)cc1	x	11µM*	x	x	u	x
CC(C)CN1CN(S(=O)(=O)c2cccs2)c2nc3ccccc3nc21	-21%	45µM*	-25%	x	-21%	x
